Bioassay records: PubChem, National Center for Advancing Translational Sciences (NCATS)
The list is not random: actives were taken first. Their share in the collection is about 9%.
ALDH1A1 inh: qHTS Assay for Inhibitors of Aldehyde Dehydrogenase 1 (ALDH1A1). Aldehyde dehydrogenase 1A1 (Homo sapiens), P00352. Purified ALDH1A1, NADH fluorescence, propionaldehyde substrate. Potency, µM (top dose mostly 75.3 µM), most hits filed as inhibitors. 220,000 compounds, 7.3% hits
IMPase inh: qHTS Assay for Identifying the Cell-Membrane Permeable IMPase Inhibitors; inhibition (IP1 accumulation), % at 46.1 µM; AID 901, 2007; Inositol monophosphatase 1 (Rattus norvegicus), P97697; 120,000 tested, under 10 active; CHO-M1 cells, IP1 accumulation, HTRF TR-FRET ratio; active means well fitted curve in the direction sought with a large enough effect in the signal ratio, not every such curve was filed as active; inconclusive means small, poorly fitted or top-dose-only effect, or a change in a side signal; inactive means no such curve, though single readings can be large or run the other way; the % refers to the signal ratio;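 further: cells stimulated with carbachol in lithium chloride buffer; higher means more IMPase inhibition seen as more IP1 and lower FRET ratio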
Target sequence (P97697 whole entry, looked up): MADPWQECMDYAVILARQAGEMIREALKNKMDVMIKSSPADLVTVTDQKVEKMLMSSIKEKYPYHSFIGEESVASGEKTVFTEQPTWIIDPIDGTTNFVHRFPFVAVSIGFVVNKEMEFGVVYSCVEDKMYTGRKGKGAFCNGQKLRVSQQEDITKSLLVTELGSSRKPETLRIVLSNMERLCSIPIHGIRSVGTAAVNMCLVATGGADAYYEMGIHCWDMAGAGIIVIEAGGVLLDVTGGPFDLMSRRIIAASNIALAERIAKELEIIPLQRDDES
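CHO-M1 cells (CHO stably expressing M1 receptor), compound up to 46 uM final, stimulated with carbachol (50 uM as added) in buffer with 50mM LiCl, pH 7.4, 30 min at 37C. Cytosolic IP1 read by TR-FRET; AC50 from Hill fits.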
HPGD inh: qHTS Assay for Inhibitors of HPGD (15-Hydroxyprostaglandin Dehydrogenase); 15-hydroxyprostaglandin dehydrogenase [NAD(+)] (Homo sapiens), P15428; purified HPGD, NADH fluorescence kinetic, PGE2 substrate; Potency, µM, most hits filed as inhibitors; 150,000 compounds, 4.3% hits; AID 894, 2007
Target sequence (P15428 whole entry, looked up): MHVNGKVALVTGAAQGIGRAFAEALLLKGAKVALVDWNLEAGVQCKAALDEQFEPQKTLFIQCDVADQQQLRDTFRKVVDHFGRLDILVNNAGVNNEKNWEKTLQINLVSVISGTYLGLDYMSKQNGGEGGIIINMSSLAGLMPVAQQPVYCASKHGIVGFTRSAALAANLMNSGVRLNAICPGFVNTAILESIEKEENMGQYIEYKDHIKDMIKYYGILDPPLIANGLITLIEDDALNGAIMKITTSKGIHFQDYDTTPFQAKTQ
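NADH formation kinetics: reaction with 30 uM PGE2 and 1 mM NAD+ (final), 20 nM enzyme, Tris-HCl pH 8 with Tween 20, after 15 min compound preincubation at room temperature. Fluorescence change, last versus first of five reads.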
A number is an active result; - = inactive; ? = inconclusive; . = no result shown; ! = not active in a repeat; [ ] = dose if it differs, or a comment. Unless noted, the call rests on the fitted dose curve; in most records, active means well fitted inhibition curve with a large enough effect (not every such curve was filed as active); inconclusive means small, poorly fitted or top-dose-only effect, or another doubt; inactive means no such curve, though single readings can be large or run the other way.

SMILES	ALDH1A1 inh	IMPase inh	HPGD inh
COc1ccccc1/C=N/n1cnnc1	?	-	?
Cc1cc(C)cc(C(=O)Nc2ccc3[nH]c(=O)[nH]c3c2)c1	-	.	.
COc1ccc(Cn2nnnc2C(c2ccccc2Cl)N2CCN(C3CCCC3)CC2)cc1 (stereo not drawn)	-	-	.
CC(C)Cc1csc(NC(=O)c2ccc(F)cc2)c1C(=O)O	-	.	25µM
N=C1C(c2ccccc2)=C(O)CN1CCCO	-	.	.
CCN(CC)S(=O)(=O)c1ccc(OC)c(NC(=S)Nc2cccc(C)c2C)c1	25.1µM	.	-
COc1ccc(-c2nnc3ccc(SC)nn23)cc1	?	-	31.6µM
CCOC(=O)c1c(NC(=O)c2ccco2)sc(C(=O)N2CCCC2)c1C	?	-	14.1µM
O=C(O/N=C(\c1ccccc1)c1ccncc1)c1ccccc1F	-	.	.
N#Cc1cc2c(nc1SCC(O)CS(=O)(=O)Cc1ccc(Cl)cc1)CCCC2 (stereo not drawn)	?	-	-
O=C(NC1CC1)c1ccc2c(c1)ncn2C1CCCC1	?	-	14µM
CN1CCN(C2=CC(=O)OC23CCCCC3)CC1	-	-	-
Cc1ccccc1NC(=O)Cn1cnc2c(oc3nc4c(cc32)COC(C)(C)C4)c1=O	22.4µM	.	-
CC(C)(C)NC[C@H](O)COc1cccc2c1CCC(=O)N2	-	-	-
COCc1nnc(NC(=O)c2cc(Cl)ccc2OC)s1	?	-	?
CCC(=O)Nc1ccc2c(c1)ncn2-c1ccccc1OC	-	-	-
Cc1cc(NS(=O)(=O)c2ccc(NC(=S)NC(=O)c3ccc(Cl)cc3Cl)cc2)no1	-	-	25µM
Cc1cc(C)c(C#N)c(SCc2ccc([N+](=O)[O-])cc2)n1	-	.	.
CC(C)(C)OC(=O)[C@H]1[C@H](c2ccc([N+](=O)[O-])cc2)C2(C(=O)c3ccccc3C2=O)C2c3ccccc3C=NN21 (stereo partly drawn)	?	.	-
COc1ccccc1OCC(=O)Nc1ccc(S(=O)(=O)Nc2nc(C)cc(C)n2)cc1	-	-	?
COc1ccc(N2C(=O)CCC(C(=O)N3CCCCCC3)C2c2ccc(OC)c(OC)c2)cc1 (stereo not drawn)	-	-	-
N#CC(C#N)=C1C=CC=CN1/C(=C\c1ccccc1Cl)C(=O)c1ccccc1	?	.	7.94µM
O=C(O)c1ccc(CN2C(=O)CSC2=S)cc1	12.6µM	-	-
S=c1nc(C2CC2)[nH]c2ccccc12	13µM	-	16µM
CN1CCN(C(=O)c2c(NC(=O)c3ccco3)sc3c2CCC(C(C)(C)C)C3)CC1 (stereo not drawn)	13µM	?	-
SMILES	ALDH1A1 inh	IMPase inh	HPGD inh
O=C1NN(c2ccccc2)C(=O)/C1=C/c1coc2ccccc2c1=O	-	.	?
COC(=O)c1cc2occc2n1Cc1c(F)cccc1Cl	13µM	-	-
O=[N+]([O-])c1ccc(Sc2cccc[n+]2[O-])c2nonc12	2.2µM	.	.
CCCSc1nc(-n2ncc(C#N)c2N)c2c3c(sc2n1)CCC(C)C3 (stereo not drawn)	4µM	-	?
COc1ccc(-n2c(Cc3cccn3C)nnc2SCC(=O)N2CCCc3ccccc32)cc1	?	-	-
O=C(O)Cn1cc(/C=C2\SC(=O)N(c3ccccc3)C2=O)c2ccccc21	22.4µM	.	.
Cc1noc(C)c1C(=O)N1CCC[C@@]2(CCN(C(=O)Nc3cccc(C#N)c3)C2)C1	-	.	-
CCC(CO)NC(=O)c1cc2c(s1)CCC2 (stereo not drawn)	-	-	-
O=C(c1ccccc1)c1ccc(N2CCNCC2)cc1	28µM	-	-
CCOC(=O)c1ccc(NS(=O)(=O)c2ccc(SC)cc2)cc1	?	-	-
CCOC(=O)Cn1c(=O)oc2cc(S(=O)(=O)Nc3cc(OCC)ccc3OCC)ccc21	-	-	-
CCN(CC)S(=O)(=O)c1ccc(/C=C/C(=O)Nc2ccc(Br)cc2F)cc1	?	.	-
COc1ccc(-n2nc(C(C)=O)c(=O)[nH]c2=O)cc1	-	.	.
COc1ccccc1-n1nnnc1SCc1cc2c(cc1Br)OCO2	4.5µM	-	?
O=C(/C=C/c1ccccc1)n1cnnc1SC/C=C/c1ccccc1	-	-	14µM
NC(=S)NN=C1C2CC3CC(C2)CC1C3	25.1µM	.	.
COc1cccc(N=Nc2c(N)[nH][nH]c2=O)c1	-	.	-
COc1ccccc1/C=C/C=N/N1CCN(Cc2ccccc2)CC1	?	.	-
CCn1c(COc2ccccc2Cl)nnc1SCC(=O)Nc1ncccc1C	-	-	-
CC(=O)Nc1ccc(C(=O)Cn2nnc3ccccc3c2=O)cc1	8.91µM	?	-
Cc1cc(C)cc(N(CC(=O)NCCSc2ccccn2)S(=O)(=O)c2ccccc2)c1	?	-	-
CCOc1ccc(NC2=C(Cl)C(=O)N(Cc3ccccc3)C2=O)cc1	-	-	.
CCCOC(=O)c1ccc(Nc2c(C(=O)OCC)cnc3c(C)cc(Cl)cc23)cc1	.	-	.
O=C(Nc1nccs1)c1cc2sccc2n1Cc1ccc(F)cc1	?	-	?
Cc1nc(SCC(=O)c2ccccc2)c(C#N)c(-c2ccco2)c1C(=O)NCc1ccco1	10µM	-	-
SMILES	ALDH1A1 inh	IMPase inh	HPGD inh
O=C(c1cccs1)N1CCN(c2ccccc2)CC1	-	.	.
CCCc1n[nH]c2c1/C(=N\O)CCC2	-	-	-
CCCOc1ccc(N2C(=O)CC(N(C(=O)c3ccco3)c3ccc(OCCC)cc3)C2=O)cc1 (stereo not drawn)	-	-	-
Oc1ccc(-c2csc(-c3ccccc3)n2)cc1O	?	-	28µM
Nc1nc2c(nc(Br)n2[C@@H]2O[C@H]3COP(=O)(O)O[C@@H]3[C@H]2O)c(=O)[nH]1	.	-	.
CCNC(=O)c1c(NC(=O)C2COc3ccccc3O2)sc2c1CCCC2 (stereo not drawn)	-	-	-
CC(=O)C1=C(C)NC(SCC(N)=O)=C(C#N)C1CC(C)C (stereo not drawn)	-	.	.
CSc1nnc(C)c(=O)n1COC(=O)COc1ccc(Cl)cc1Cl	-	.	.
COCc1[nH]nc2c1C1(C(=O)Nc3ccc(F)cc31)C(C#N)=C(N)O2 (stereo not drawn)	-	-	-
CCOc1cccc(C2C(C(=O)c3ccc(C)o3)=C(O)C(=O)N2c2nccs2)c1 (stereo not drawn)	-	?	.
CC1(C)CC(=O)C2=C(C1)Oc1nc3ccccc3cc1C2C(C#N)C#N (stereo not drawn)	-	-	-
Cc1ccc(C(=O)c2coc3ccc(O)c(Cl)c23)cc1	-	-	-
O=C(N/N=C/c1cccs1)[C@H]1C[C@@H]1c1ccccc1	-	.	-
CCOC(=O)N1CCN(C(=S)Nc2ccc(C)cc2)CC1	-	.	-
COc1ccccc1CN1CCSCC1	-	-	-
C/C(=N\N(Cc1ccccc1)c1ccccc1)c1ccncc1	-	.	.
CNC(=O)c1ccccc1	-	.	-
COC(=O)C(NC(C)=O)(Nc1ccc(C)cn1)C(F)(F)F (stereo not drawn)	-	.	.
Cc1ccc(C2OCC3(CO)COC(c4ccc(C)cc4)N23)cc1 (stereo not drawn)	4.5µM	-	-
Cc1ccc(CNC(=O)CCNS(=O)(=O)c2ccc(C)cc2)cc1	14µM	-	-
CC1=CC(=O)c2c(O)ccc(O)c2C1=O	31.6µM	.	.
Cc1ccc(S(=O)(=O)Oc2ccc(/C=C(/NC(=O)c3ccccc3)C(=O)NC(C)C(=O)O)cc2)cc1 (stereo not drawn)	4µM	.	.
